AID504770 – growth inhibition of E. coli YBA685, primary screen, V. cholerae RctB inhibitors; E. coli YBA685 rctB-dependent plasmid, OD600 growth, 3 h; active compounds read low; z-score (test concentration not listed); 130,000 compounds, 0.27% hits; AID 504770, 2011; in the data active means z-score below about -2, passing the limit was not always enough
MenB inh – M. tuberculosis MenB inhibitors, primary screen, biochemical, absorbance; 1,4-dihydroxy-2-naphthoyl-CoA synthase (Mycobacterium tuberculosis (strain ATCC 25618 / …; MenB enzyme assay, absorbance read-out; inhibition, % (test concentration not listed); 100,000 compounds, 0.43% hits; AID 540299, 2011; in the data active means inhibition above about 21%, passing the limit was not always enough
Polio RdRp inh – poliovirus RdRp elongation inhibitors, primary screen, biochemical, fluorescence polarization, total intensity; Genome polyprotein (Poliovirus type 1 (strain Mahoney)), P03300; poliovirus polymerase elongation; active compounds read low; % elongation, % (compound at 16.7 µg/mL); 150,000 compounds, 0.66% hits; AID 588519, 2011; in the data active means % elongation below about 90%
Mtb MbtI inh – MbtI salicylate synthase inhibitors, primary screen, biochemical, fluorescence intensity; purified MbtI enzyme, fluorescence intensity read-out; inhibition, % (no concentration beside the values); 100,000 compounds, 0.89% hits; AID 493033, 2011; in the data active means inhibition mostly above about 56%, no sharp cut-off; inactive means mostly below about 77%
Target sequence (P9WFX0 whole entry, looked up): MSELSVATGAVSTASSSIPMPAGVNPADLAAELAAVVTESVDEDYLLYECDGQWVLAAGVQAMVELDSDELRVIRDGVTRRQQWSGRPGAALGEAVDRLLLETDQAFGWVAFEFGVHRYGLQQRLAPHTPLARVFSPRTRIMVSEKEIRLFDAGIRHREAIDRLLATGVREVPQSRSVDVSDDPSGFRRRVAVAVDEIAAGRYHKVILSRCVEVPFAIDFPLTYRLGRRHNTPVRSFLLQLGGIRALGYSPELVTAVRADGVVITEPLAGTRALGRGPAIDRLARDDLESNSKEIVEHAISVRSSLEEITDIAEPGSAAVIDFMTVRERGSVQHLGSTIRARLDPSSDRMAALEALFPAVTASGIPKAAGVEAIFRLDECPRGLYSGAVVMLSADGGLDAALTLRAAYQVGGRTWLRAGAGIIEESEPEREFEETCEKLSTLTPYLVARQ
Numbers stand for hits; ! = not active in a repeat. Most compounds without a hit are left out; they make up all but 1.4% or so of the library.

`O=C(N/N=C/c1ccc(O)cc1)Nc1cccc2nsnc12` gave AID504770 inactive, MenB inh 37.1, Polio RdRp inh inactive and Mtb MbtI inh inactive.
`CCOC(=O)C1CCN(C(c2cc3ccc(OC)cc3n3nnnc23)c2nnnn2C2CCCC2)CC1` (configuration not stated) gave AID504770 inactive, MenB inh inactive, Polio RdRp inh inactive and Mtb MbtI inh inactive.
For CCN(CC)C(=O)Nc1cccc(Cl)c1 the results were AID504770 inactive, MenB inh 32.7, Polio RdRp inh inactive and Mtb MbtI inh inactive.
`CCN(CC)Cc1nc2sc(C)c(C)c2c(=S)[nH]1` gave AID504770 inactive, MenB inh inactive, Polio RdRp inh inactive and Mtb MbtI inh 79.5.
C/C(N)=C(/C#N)C(=O)CSc1n[nH]c(-c2cccs2)n1 was read as AID504770 inactive, MenB inh inactive, Polio RdRp inh inactive and Mtb MbtI inh inactive.
Screening COc1ccc(C)cc1NC(=O)CN(C)Cc1nc2ccccc2c(=O)[nH]1 returned AID504770 inactive, MenB inh inactive, Polio RdRp inh 89.0 and Mtb MbtI inh inactive.
`CCOC(=O)c1[nH]c(=O)[nH]c1CSc1ccccn1` gave AID504770 inactive, MenB inh inactive, Polio RdRp inh inactive and Mtb MbtI inh 91.
For O=C(CSc1nc2ccccc2c(=O)[nH]1)c1ccc(O)cc1O the results were AID504770 inactive, MenB inh inactive, Polio RdRp inh inactive and Mtb MbtI inh 81.7.
Screening Cc1ccc(-n2c(C)nc3c(cnn3-c3ccccc3)c2=O)cc1 returned Polio RdRp inh 82.
For Cc1ccc(C)c(SCC(=O)NC(C)C(c2cccs2)N2CCCC2)c1 (configuration not stated) the results were AID504770 inactive, Polio RdRp inh inactive and Mtb MbtI inh inactive.
Cc1cc(C)c2[nH]c(O)c(N=NC(=S)NCC3CCCO3)c2c1 (configuration not stated) was read as AID504770 inactive, MenB inh inactive, Polio RdRp inh inactive and Mtb MbtI inh inactive.
Screening CC(C)(Oc1ccccc1OC(=O)c1ccccc1)C(=O)CBr returned AID504770 inactive, Polio RdRp inh inactive and Mtb MbtI inh 62.
For Cc1cc(NC(=S)N(C)C)ccc1Br the results were AID504770 inactive, MenB inh inactive, Polio RdRp inh inactive and Mtb MbtI inh 96.
For Cc1[nH]n(-c2nc3ccccc3s2)c(=O)c1C1OC(=O)c2ccccc21 (configuration not stated) the results were AID504770 inactive, MenB inh inactive, Polio RdRp inh inactive and Mtb MbtI inh 95.
Screening S=c1[nH]c2ccc(Cl)cc2o1 returned AID504770 -2, MenB inh inactive, Polio RdRp inh inactive and Mtb MbtI inh 64.3.
For O=C(NCCc1ccccc1)c1sc(=S)n2c1[nH]c(=O)c1ccccc12 the results were AID504770 inactive, MenB inh inactive, Polio RdRp inh inactive and Mtb MbtI inh inactive.
Screening CCn1ccnc1P(=S)(N(C)C)N(C)C returned AID504770 inactive, MenB inh inactive, Polio RdRp inh inactive and Mtb MbtI inh inactive.
For CC(C)N(C(=O)Cn1cc(S(=O)(=O)CC(=O)N(C)c2ccccc2)c2ccccc21)C(C)C the results were AID504770 inactive, MenB inh inactive, Polio RdRp inh inactive and Mtb MbtI inh inactive.
For S=C(NC1CCCCC1)C(=S)NC1CCCCC1 the results were AID504770 inactive, MenB inh inactive, Polio RdRp inh 82 and Mtb MbtI inh inactive.
For CCN(CC)C1=NC(Cc2ccccc2)C(=O)N1c1ccccc1OC (configuration not stated) the results were AID504770 inactive, MenB inh inactive, Polio RdRp inh inactive and Mtb MbtI inh inactive.
Screening CCN(C(=O)NCc1noc2ccccc12)c1ccccc1 returned AID504770 inactive, MenB inh inactive, Polio RdRp inh inactive and Mtb MbtI inh inactive.
O=C(COC(=O)C12CC3CC(CC(Br)(C3)C1)C2)N1CCCCC1 was read as AID504770 inactive, Polio RdRp inh inactive and Mtb MbtI inh inactive.
Screening CC(=O)Nc1ccc(NC(=O)c2ccc(-c3cccc(C(F)(F)F)c3)o2)cc1 returned AID504770 inactive, MenB inh inactive, Polio RdRp inh inactive and Mtb MbtI inh inactive.
`Nn1cnn(CC(=O)Nc2nccs2)c1=S` gave AID504770 inactive, MenB inh inactive and Polio RdRp inh 74.0.
Screening O=C1C(O)=C(O)C(=O)C(O)=C1O returned AID504770 inactive, MenB inh inactive, Polio RdRp inh 97! and Mtb MbtI inh inactive.
`O=C1NC(=S)NC(=O)C1=C/C=C/c1ccco1` gave AID504770 inactive, MenB inh inactive, Polio RdRp inh 72.0 and Mtb MbtI inh inactive.
`Cn1ccnc1SCC1CCCCO1` (configuration not stated) gave AID504770 inactive, MenB inh inactive, Polio RdRp inh inactive and Mtb MbtI inh inactive.
For Cn1cnc2c(Cl)ncnc21 the results were AID504770 inactive, MenB inh inactive, Polio RdRp inh inactive and Mtb MbtI inh inactive.
`CC(C)c1ccc(OCc2nnc(SCC(=O)NC3CCCCC3C)o2)cc1` (configuration not stated) gave AID504770 inactive, MenB inh inactive, Polio RdRp inh inactive and Mtb MbtI inh inactive.
`O=C1C=CC(=O)C(CCC2=CC(=O)C=CC2=O)=C1` gave AID504770 inactive, MenB inh inactive, Polio RdRp inh inactive and Mtb MbtI inh 98.
Screening O=C(NC(=S)/C(=C(/[O-])c1ccccc1)[n+]1ccccc1)c1ccccc1 returned AID504770 inactive, MenB inh inactive and Polio RdRp inh inactive.
O=C1NC(=O)N(c2ccccc2)C(=O)/C1=C/c1ccccc1 was read as AID504770 inactive, MenB inh inactive, Polio RdRp inh inactive and Mtb MbtI inh inactive.
For N#Cc1c(-c2ccccc2)no[n+]1[O-] the results were MenB inh inactive, Polio RdRp inh 93.0 and Mtb MbtI inh inactive.
`COc1ccc(CNCCN2CCOCC2)cc1` gave AID504770 inactive, MenB inh 28.2, Polio RdRp inh inactive and Mtb MbtI inh inactive.
For O=C1C=CC(=O)C(CCCCCCC2=CC(=O)C=CC2=O)=C1 the results were AID504770 inactive, MenB inh inactive, Polio RdRp inh inactive and Mtb MbtI inh 96.
`CCn1c(CCC(=O)N2CCN(c3ccccn3)CC2)nc2cc(S(N)(=O)=O)ccc21` gave AID504770 inactive, MenB inh inactive, Polio RdRp inh 55 and Mtb MbtI inh inactive.
Screening NC(=S)c1sccc1CS(=O)c1ccc(Cl)cc1 (configuration not stated) returned AID504770 inactive, MenB inh inactive, Polio RdRp inh inactive and Mtb MbtI inh 58.6.
`Cc1cc(NC(=O)C2CCN(S(=O)(=O)c3ccccc3)CC2)ccc1-n1cnnn1` gave AID504770 inactive, MenB inh inactive, Polio RdRp inh inactive and Mtb MbtI inh inactive.
For Cc1ccc(/C=C2\CC/C(=C\c3ccc(C)o3)C2=O)o1 the results were AID504770 inactive, MenB inh inactive, Polio RdRp inh inactive and Mtb MbtI inh 99.0.
`Cc1ccc(/C=C2/C(=O)/C(=C/c3ccc(C)o3)C3CCC2N3C)o1` gave AID504770 inactive, MenB inh inactive, Polio RdRp inh inactive and Mtb MbtI inh inactive.
Screening CCOc1ccc2c(c1)[nH]c(=S)n2C returned AID504770 inactive, MenB inh inactive, Polio RdRp inh inactive and Mtb MbtI inh 78.5.
Cc1ccc(C(=O)OCC(=O)c2ccccc2)s1 was read as AID504770 inactive, MenB inh inactive, Polio RdRp inh inactive and Mtb MbtI inh inactive.

Screens as filed in PubChem BioAssay.
